# Assay results taken from the antibiotic and cytotoxicity screens of Wong et al. (2023).
# The whole screen tested about 39,000 compounds, of which about 3,300 (8.5%) were called active. The sample holds actives, similar compounds and a random draw of the others, so the mix is not that of the screen.
# Test system: HepG2
# Test: cytotoxicity call (relative viability < 0.9)
# Details: 10 µM
row,Compound,cytotoxicity call
1,CC(C)(C)OC(=O)CC[C@@]12N=C(c3ccc(OCCCO)cc3)O[C@@H]1c1ccccc1CN(Cc1ccccc1)C2=O,active
2,COc1ccc(NC(=O)Nc2ccc3c(c2)C(=O)N([C@H](C)CO)C[C@H](C)[C@H](CN(C)S(=O)(=O)c2ccc(Cl)cc2)OCCCC[C@H](C)O3)cc1,inactive
3,C[C@@H]1CN([C@@H](C)CO)C(=O)Cc2cc(NS(=O)(=O)c3ccc(Cl)cc3)ccc2O[C@@H]1CN(C)Cc1ccc(C(F)(F)F)cc1,active
4,C[C@@H]1CN([C@H](C)CO)C(=O)c2cccc(NC(=O)CCCCCC(=O)Nc3ccccc3N)c2O[C@H]1CN(C)S(C)(=O)=O,inactive
5,CC(C)NC(=O)N(C)C[C@@H]1Oc2c(NC(=O)C3CCCCC3)cccc2C(=O)N([C@H](C)CO)C[C@@H]1C,inactive
6,Cc1ccc(S(=O)(=O)N(C)C[C@H]2OCCCC[C@H](C)Oc3ccc(NC(=O)NC4CCCCC4)cc3C(=O)N([C@@H](C)CO)C[C@H]2C)cc1,inactive
7,C[C@H](CO)N1C[C@H](C)[C@@H](CN(C)S(=O)(=O)c2cn(C)cn2)Oc2ccc(NC(=O)Cc3cn(C)c4ccccc34)cc2C1=O,inactive
8,COc1ccc(NC(=O)Nc2ccc3c(c2)C(=O)N([C@H](C)CO)C[C@H](C)[C@@H](CN(C)S(=O)(=O)c2ccc(F)cc2)OCCCC[C@@H](C)O3)cc1,inactive
9,Cc1ccc(-c2ccc3c(c2)O[C@H](CN(C)C(=O)CN(C)C)[C@@H](C)CN([C@H](C)CO)S3(=O)=O)cc1,inactive
10,CNC[C@@H]1OCCCC[C@@H](C)Oc2ccc(NC(=O)Nc3ccc(C(F)(F)F)cc3)cc2C(=O)N([C@H](C)CO)C[C@@H]1C,inactive
11,C[C@H](CO)N1C[C@H](C)[C@@H](CN(C)C(=O)C2CCCCC2)OCCCC[C@H](C)Oc2ccc(NC(=O)CCC(F)(F)F)cc2C1=O,inactive
12,C[C@@H]1CN([C@@H](C)CO)C(=O)Cc2cc(NC(=O)Nc3ccc4c(c3)OCO4)ccc2O[C@@H]1CN(C)Cc1ccc(-c2ccccc2)cc1,inactive
13,COc1ccc([C@@H]([C@H](Cc2ccccc2)OC(C)=O)N2C[C@H](CC(=O)N(C)C)[C@@H]3[C@H]([C@@H]2Cc2ccccc2)N(C)O[C@H]3c2ccccc2)cc1,inactive
14,C[C@@H]1CN([C@H](C)CO)C(=O)c2cc(NC(=O)c3ccccc3)ccc2O[C@@H](C)CCCCO[C@@H]1CN(C)Cc1ccc2c(c1)OCO2,active
15,Cc1ccc(NC(=O)N(C)C[C@@H]2OCCCC[C@H](C)Oc3ccc(NC(=O)C4CCCCC4)cc3C(=O)N([C@H](C)CO)C[C@@H]2C)cc1,inactive
16,C[C@H](CO)N1C[C@H](C)[C@H](CN(C)C(=O)Cc2ccccc2)OCCCC[C@H](C)Oc2ccc(NC(=O)CCC(F)(F)F)cc2C1=O,inactive
17,C[C@@H]1CN([C@@H](C)CO)C(=O)c2cc(C#Cc3ccccc3)cnc2O[C@H]1CN(C)S(=O)(=O)c1ccccc1F,active
18,C[C@@H]1CN([C@H](C)CO)C(=O)c2cccc(NS(=O)(=O)c3cn(C)cn3)c2O[C@@H]1CN(C)C(=O)Nc1ccc(F)cc1,inactive
19,O=c1nc[nH]c2c1ncn2[C@@H]1O[C@H](CO)[C@@H](O)[C@H]1O,inactive
20,Cc1noc(C)c1NC(=O)N(C)C[C@H]1Oc2ccc(NC(=O)Nc3ccc(C(F)(F)F)cc3)cc2CC(=O)N([C@@H](C)CO)C[C@@H]1C,inactive

row,Compound,cytotoxicity call
1,C[C@@H]1CN([C@H](C)CO)C(=O)Cc2cc(NC(=O)Nc3cccc4ccccc34)ccc2O[C@@H]1CN(C)C(=O)NC1CCCCC1,inactive
2,C[C@@H]1CN([C@@H](C)CO)C(=O)c2cccc(NS(C)(=O)=O)c2O[C@H]1CN(C)C(=O)Nc1ccc(F)cc1,inactive
3,COc1ccc(CN(C)C[C@@H]2Oc3c(NS(=O)(=O)c4cn(C)cn4)cccc3C(=O)N([C@H](C)CO)C[C@@H]2C)cc1,inactive
4,Cc1noc(C)c1NC(=O)Nc1cccc2c1O[C@@H](CN(C)Cc1ccc(C(=O)Nc3ccccc3N)cc1)[C@@H](C)CN([C@H](C)CO)C2=O,inactive
5,CCN1CCCC1CNC(=O)c1cc(S(N)(=O)=O)ccc1OC (centres undefined),inactive
6,C[C@@H]1CCCCO[C@@H](CN(C)Cc2ccc(Cl)c(Cl)c2)[C@@H](C)CN([C@@H](C)CO)C(=O)c2cc(NC(=O)Nc3ccc(F)cc3)ccc2O1,active
7,Cc1ccc(S(=O)(=O)N(C)C[C@H]2Oc3ccc(NC(=O)c4ccncc4)cc3C(=O)N([C@H](C)CO)C[C@@H]2C)cc1,inactive
8,Cc1ccc(S(=O)(=O)Nc2ccc3c(c2)C(=O)N([C@H](C)CO)C[C@H](C)[C@H](CN(C)C(=O)Cc2ccccc2)OCCCC[C@H](C)O3)cc1,inactive
9,COc1ccc(S(=O)(=O)Nc2ccc3c(c2)C(=O)N([C@@H](C)CO)C[C@H](C)[C@@H](CN(C)Cc2ccc(Oc4ccccc4)cc2)O3)cc1,inactive
10,C[C@@H]1CN([C@@H](C)CO)C(=O)c2cccc(NC(=O)NC3CCCCC3)c2O[C@@H]1CN(C)Cc1ccc(C(=O)Nc2ccccc2N)cc1,inactive
11,C[C@H](CO)N1C[C@H](C)[C@H](CN(C)C(=O)Nc2ccc(C(F)(F)F)cc2)Oc2ccc(NC(=O)Nc3cccc4ccccc34)cc2CC1=O,inactive
12,C[C@@H]1CCCCO[C@@H](CN(C)Cc2ccc3c(c2)OCO3)[C@H](C)CN([C@H](C)CO)C(=O)c2cc(NS(=O)(=O)c3ccccc3)ccc2O1,active
13,COc1cccc(C#Cc2ccc([C@@H]3[C@H](CO)N4C(=O)CN(S(=O)(=O)c5ccccc5C)C[C@@H]34)cc2)c1,inactive
14,C[C@H]1CN([C@@H](C)CO)C(=O)c2cc(NS(=O)(=O)c3ccc(F)cc3)ccc2O[C@H]1CN(C)Cc1ccc(Oc2ccccc2)cc1,inactive
15,Cc1ccc(S(=O)(=O)N2C[C@H](O)COC[C@@H]3O[C@@H](CC(=O)NCc4ccc5c(c4)OCO5)CC[C@H]32)cc1,inactive
16,C[C@H]1CN([C@@H](C)CO)C(=O)Cc2cc(NC(=O)Cn3cnnn3)ccc2O[C@@H]1CN(C)C(=O)Nc1ccc(C(F)(F)F)cc1,inactive
17,C[C@@H]1CCCCO[C@@H](CN(C)S(=O)(=O)c2ccc(F)cc2)[C@H](C)CN([C@H](C)CO)C(=O)c2cc(NC(=O)Cc3ccccc3)ccc2O1,inactive
18,CO[C@H]1CN(C)C(=O)c2cc(NC(=O)CC(F)(F)F)ccc2OC[C@H](C)N(C(=O)C2CCOCC2)C[C@@H]1C,inactive
19,C[C@H]1CN([C@@H](C)CO)C(=O)c2cc(NC(=O)Nc3cccc4ccccc34)ccc2O[C@@H]1CN(C)Cc1ccccc1,inactive
